Laboratory results taken from PubChem BioAssay (NCATS).
Values without a mark were called inactive. Records with an inconclusive call do not appear. A call without a number means that no potency is given here. Calls of active or inactive are those of the source. Unless noted, calls follow the shape of the dose curve; as a rule, active = well fitted curve in the direction sought with a large enough effect; inconclusive = small, poorly fitted or top-dose-only effect, or another doubt; inactive = no such curve, though single readings can be large; an effect the other way counts as inactive or inconclusive.

What was measured:
[1] = Cell Viability - LYMP2-001 (AID 921); also: series mostly up to about 92 µM; nearly all actives have a fitted effect of over 70% in size
Method in brief: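 A lymphoblastoid cell line of human origin was treated with library compounds across a concentration series for 24 hours, and viable cell number was estimated from ATP-driven luciferase light output. Hill modeling gave AC50.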

[2] = Confirmation and Secondary Assay for Modulators of Hemoglobin Beta Chain Splicing at IVS2 705 locus (AID 930);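 also: HeLa cells stably expressing the EGFP-705 splicing reporter; GFP fluorescence per well restored by corrected splicing of the IVS2-705 intron in EGFP; series mostly up to about 46 µM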
Method in brief: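 HeLa cells stably carrying EGFP interrupted by mutant beta-globin intron 2 (IVS2-705) treated 2 days at 37C with compound; 500 nM antisense PNA as control. Correct splicing read as total peak GFP intensity per well by laser-scanning cytometry.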

[3] = MultiTox-Fluor Cytotoxicity Assay - LYMP1-001 - Dead Cells (AID 946)
Method in brief: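 Cytotoxicity as increased dead-cell protease fluorescence (bis-AAF-R110, 485/520 nm), read 60 min after MultiTox-Fluor reagent. Human lymphoblastoid line exposed 16 h; Hill-fitted AC50, with DMSO as 0% and 15 uM tetraoctylammonium bromide as 100%.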

[4] = MultiTox-Fluor Cytotoxicity Assay - LYMP1-001 - Live Cells (AID 947)
[5] = Cell Viability - LYMP1-002 - Assay at 16 hr (AID 948)
Method in brief: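 In this qHTS, lymphoblastoid LYMP1-002 cells (human) receive compounds for 16 hr at 37 C. Viability is taken from CellTiter-Glo ATP luminescence, and AC50 derives from standard Hill fits.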

[6] = MultiTox-Fluor Cytotoxicity Assay - LYMP1-002 - Live Cells (AID 955)
Method in brief: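 Human lymphoblastoid LYMP1-002 cells, 2500/well in complete medium, rested 5 hr at 37 C, then exposed to compounds for 16 hr at 37 C. Live-cell protease cleavage of GF-AFC read by fluorescence (Ex/Em 405/510) after 60 min at room temperature; AC50 from Hill fits.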

[7] = MultiTox-Fluor Cytotoxicity Assay - LYMP1-002 - Dead Cells (AID 960); also: nearly all actives have a fitted effect of over 60% in size
Method in brief: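 Human lymphoblastoid cells (LYMP1-002), 2500/well in complete medium, were exposed to compounds for 16 hr at 37 C. Dead-cell protease activity was read as bis-AAF-R110 fluorescence (Ex/Em 485/520), normalized to DMSO and 15 uM tetraoctylammonium bromide; AC50 from Hill fits.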

[8] = MultiTox-Fluor Cytotoxicity Assay - LYMP1-003 - Dead Cells (AID 961); also: nearly all actives have a fitted effect of over 70% in size
Method in brief: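 Dead-cell protease release, detected as bis-AAF-R110 fluorescence at 485/520 nm, was measured in LYMP1-003 cells after 16 h compound treatment at 37 C. AC50 values came from Hill-modeled qHTS curves normalized to DMSO (0%) and 15 uM tetraoctylammonium bromide (100%).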

[9] = MultiTox-Fluor Cytotoxicity Assay - LYMP1-003 - Live Cells (AID 962);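 also: cytotoxic hits lower the live-cell protease signal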
Method in brief: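 LYMP1-003 human lymphoblastoid cells (2500/well) in complete medium were preincubated 5 hr at 37 C, then exposed to compounds for 16 hr at 37 C. Live-cell protease cleavage of GF-AFC read by fluorescence (Ex/Em 405/510); AC50 from Hill fits.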

[10] = Cell Viability - LYMP1-003 - Assay at 24 hr (AID 963)
Method in brief: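 Human lymphoblastoid LYMP1-003 cells (2500/well) were rested 5 hr at 37 C, then exposed to compounds in complete medium for 24 hr at 37 C. Cellular ATP was quantified by CellTiter-Glo luminescence, and AC50 values came from Hill fits of concentration-response data.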

[11] = Cell Viability - LYMP1-003 - Assay at 40 hr (AID 964); also: series mostly up to about 92 µM; nearly all actives have a fitted effect of over 60% in size
Method in brief: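 Human lymphoblastoid LYMP1-003 cells, 2500/well in complete medium, rested 5 hr at 37 C, then exposed to compounds for 40 hr at 37 C. Viability read as intracellular ATP by CellTiter-Glo luminescence; AC50 from Hill fits of concentration-response data.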

[12] = qHTS Assay for Identification of Small Molecule Agonists for Thrombopoietin (TPO) Signaling Pathway (AID 917); also: potency is read from the fitted curve at half-maximal effect
Method in brief: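 IL-3-dependent murine pro-B Ba/F3 cells, stably transfected with human TPO receptor and GpIIb-promoter luciferase, are incubated 24 hrs at 37 C with test compound and 26 pM TPO; luciferase signal is read after 10 min at room temperature.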

[13] = target: Pyruvate kinase (Leishmania mexicana) (UniProt Q27686); assay: qHTS Validation Assay for Inhibitors of Leishmania Mexicana Pyruvate Kinase (AID 945)
Method in brief: (§1)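 Eight-point qHTS titrations in triplicate, data normalized to DMSO neutral control. Reaction: 0.2 nM LmPYK E451W mutant, 0.5 mM PEP, 0.1 mM ADP, 7 mM MgCl2, pH 7.2, one hour at room temperature; luminescent ATP detection.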

[14] = target: Pyruvate kinase PKM (Homo sapiens) (UniProt P14618); assay: qHTS Assay for Activators of Human Muscle Pyruvate Kinase (AID 954; active = well fitted curve in the direction sought with a large enough effect, not every such curve was filed as active)
Method in brief: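 Human PKM2 activity is measured as ATP generation, detected by luciferase-coupled luminescence. The enzyme (0.1 nM) acts on 0.5 mM PEP and 0.1 mM ADP for 1 h at ambient temperature; data are normalized to uninhibited and full-inhibition wells.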

[15] = target: Muscarinic acetylcholine receptor M1 (Rattus norvegicus) (UniProt P08482); assay: qHTS Assay for Antagonists of Acetylcholine Muscarinic M1 Receptor: Measurement of IP-One Response (AID 944); also: nearly all actives have a fitted effect of over 75% in size
Method in brief: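 CHO cells expressing rat M1 receptor, recovered overnight, were pre-incubated 10 min with compound, then stimulated 30 min with carbachol at EC80 (200 nM) in LiCl-containing buffer, pH 7.4. IP1 accumulation was read by HTRF (620/665 nm).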

[16] = qHTS Assay for Identification of Small Molecule Antagonists for Thrombopoietin (TPO) Signaling Pathway (AID 918); conditions: TPO-dependent cell signaling reporter, antagonist mode; also: potency is read from the fitted curve at half-maximal effect; nearly all actives have a fitted effect of over 60% in size
Method in brief: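 Murine Ba/F3 cells stably expressing human TPO receptor and a Glycoprotein IIb promoter–luciferase reporter were IL-3-starved overnight, treated with compounds plus TPO (26 pM final, its EC50) for 24 hrs at 37 C, then read by luminescence.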

[17] = qHTS Assay for Identification of Small Molecule Agonists for Hypoxia Response Element Signaling Pathway (AID 914; active = well fitted activation curve with a large enough effect in the signal ratio, with a control signal flat, not every such curve was filed as active; the % refers to the signal ratio); conditions: ME-180 (cervical carcinoma) HRE-bla reporter, beta-lactamase ratio, CoCl2, 17 h; stronger effect = higher value
Method in brief: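 HRE-bla ME-180 cells with beta-lactamase reporter under hypoxia response element, compounds with EC50 CoCl2 for 17 hours at 37 C. CCF4 substrate, 460nm/530nm emission ratio gave %Activity; AC50 from titration series.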

[18] = target: Pyruvate kinase PKM (Homo sapiens) (UniProt P14618); assay: qHTS Assay for Inhibitors of Human Muscle Pyruvate Kinase (AID 958); conditions: purified human PKM enzyme activity
Method in brief: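 Luminescence from a luciferase ATP-detection/stop reagent reported PKM2 activity. Reactions contained 0.1 nM purified human enzyme, 0.5 mM PEP, 0.1 mM ADP and 7 mM MgCl2 at pH 7.2, run 1 h at RT.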

[19] = target: Pyruvate kinase (Leishmania mexicana) (UniProt Q27686); assay: qHTS Validation Assay for Activators of Leishmania Mexicana Pyruvate Kinase (AID 959)
Method in brief: as §1

Chain of Pyruvate kinase PKM (Homo sapiens) (P14618 whole entry, looked up): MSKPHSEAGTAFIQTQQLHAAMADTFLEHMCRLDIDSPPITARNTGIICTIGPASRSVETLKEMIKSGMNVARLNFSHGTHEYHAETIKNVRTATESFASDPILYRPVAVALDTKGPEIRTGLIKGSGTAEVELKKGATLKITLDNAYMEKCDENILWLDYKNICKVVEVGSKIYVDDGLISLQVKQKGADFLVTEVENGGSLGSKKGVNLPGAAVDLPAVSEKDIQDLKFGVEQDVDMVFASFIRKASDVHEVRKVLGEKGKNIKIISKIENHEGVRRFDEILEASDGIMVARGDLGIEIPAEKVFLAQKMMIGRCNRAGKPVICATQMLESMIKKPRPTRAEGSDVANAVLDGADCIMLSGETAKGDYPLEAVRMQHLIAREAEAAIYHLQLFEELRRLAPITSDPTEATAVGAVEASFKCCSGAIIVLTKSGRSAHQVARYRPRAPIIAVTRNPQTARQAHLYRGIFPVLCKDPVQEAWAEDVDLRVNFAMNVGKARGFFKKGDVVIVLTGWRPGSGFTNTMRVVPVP
Chain of Muscarinic acetylcholine receptor M1 (Rattus norvegicus) (P08482 whole entry, looked up): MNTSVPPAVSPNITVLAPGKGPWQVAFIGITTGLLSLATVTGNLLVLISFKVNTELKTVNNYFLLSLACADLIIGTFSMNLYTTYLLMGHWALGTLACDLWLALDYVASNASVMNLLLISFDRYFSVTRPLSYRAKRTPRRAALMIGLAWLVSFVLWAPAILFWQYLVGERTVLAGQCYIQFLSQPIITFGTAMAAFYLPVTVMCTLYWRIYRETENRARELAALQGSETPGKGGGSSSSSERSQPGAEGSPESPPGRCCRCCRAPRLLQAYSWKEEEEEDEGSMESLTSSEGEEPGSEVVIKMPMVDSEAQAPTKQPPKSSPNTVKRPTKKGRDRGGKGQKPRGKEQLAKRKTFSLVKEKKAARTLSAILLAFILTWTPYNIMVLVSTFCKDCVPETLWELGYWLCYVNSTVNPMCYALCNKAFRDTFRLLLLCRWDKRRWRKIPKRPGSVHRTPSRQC
Chain of Pyruvate kinase (Leishmania mexicana) (Q27686 2-499 E452W): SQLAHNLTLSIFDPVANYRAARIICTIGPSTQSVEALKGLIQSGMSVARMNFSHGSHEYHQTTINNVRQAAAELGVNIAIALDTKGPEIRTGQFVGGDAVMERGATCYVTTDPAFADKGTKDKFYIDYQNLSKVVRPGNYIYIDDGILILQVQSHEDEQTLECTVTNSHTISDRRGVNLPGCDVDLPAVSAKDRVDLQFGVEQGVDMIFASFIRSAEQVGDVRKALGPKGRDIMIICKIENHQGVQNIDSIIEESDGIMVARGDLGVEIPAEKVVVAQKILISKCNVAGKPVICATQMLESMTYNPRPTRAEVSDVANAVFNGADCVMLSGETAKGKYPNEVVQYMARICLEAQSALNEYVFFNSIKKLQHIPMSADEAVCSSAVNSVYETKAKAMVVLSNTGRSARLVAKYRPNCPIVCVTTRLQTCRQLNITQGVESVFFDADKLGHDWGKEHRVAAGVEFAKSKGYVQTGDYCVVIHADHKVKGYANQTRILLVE

Compound: COc1c2occc2cc2ccc(=O)oc12
- Potency [1]: inactive
- Potency [2]: inactive
- Potency [3]: inactive
- Potency [4]: inactive
- Potency [5]: inactive
- Potency [6]: inactive
- outcome [7]: inactive
- Potency [8]: inactive
- Potency [9]: inactive
- Potency [10]: inactive
- Potency [11]: inactive

Compound: COc1ccccc1N1CCN(CCN(C(=O)C2CCCCC2)c2ccccn2)CC1
- Potency [12]: inactive
- Potency [13]: inactive
- outcome [14]: inactive

Compound: O=C(O)c1cccnc1Nc1cccc(C(F)(F)F)c1
- Potency [12]: inactive
- Potency [2]: inactive
- Potency [13]: inactive
- outcome [14]: inactive

Compound: O=C(CCc1ccc(O)cc1)c1c(O)cc(O)cc1O
- Potency [12]: inactive
- Potency [2]: inactive
- Potency [15]: inactive
- Potency [13]: inactive
- outcome [14]: inactive

Compound: CC1(C)NC(=O)N(c2ccc([N+](=O)[O-])c(C(F)(F)F)c2)C1=O
- Potency [12]: inactive
- Potency [2]: inactive
- Potency [13]: inactive
- outcome [14]: inactive

Compound: CCN(CC)C(=S)SSC(=S)N(CC)CC
- Potency [16]: 398 nM (active)
- Potency [2]: inactive
- Potency [15]: inactive
- outcome [14]: inactive

Compound: Cc1ccc(C)c(OCCCC(C)(C)C(=O)O)c1
- Potency [1]: inactive
- Potency [2]: inactive
- Potency [3]: inactive
- Potency [4]: inactive
- Potency [5]: inactive
- Potency [6]: inactive
- outcome [7]: inactive
- Potency [8]: inactive
- Potency [9]: inactive
- Potency [10]: inactive
- Potency [11]: inactive

Compound: COc1ccc2cc([C@H](C)C(=O)O)ccc2c1
- Potency [12]: inactive
- Potency [13]: inactive
- outcome [14]: inactive

Compound: CCCc1cc(=O)[nH]c(=S)[nH]1
- Potency [1]: inactive
- Potency [2]: inactive
- Potency [3]: inactive
- Potency [4]: inactive
- Potency [5]: inactive
- Potency [6]: inactive
- outcome [7]: inactive
- Potency [8]: inactive
- Potency [9]: inactive
- Potency [10]: inactive
- Potency [11]: inactive

Compound: Nc1nc(OCc2ccccc2)c2[nH]cnc2n1
- Potency [12]: inactive
- Potency [15]: inactive
- Potency [13]: inactive
- outcome [14]: inactive

Compound: NS(=O)(=O)c1cc(C(=O)O)c(NCc2ccco2)cc1Cl
- activation [17]: -15.7%
- Potency [1]: inactive
- Potency [2]: inactive
- Potency [3]: inactive
- Potency [4]: inactive
- Potency [5]: inactive
- Potency [6]: inactive
- outcome [7]: inactive
- Potency [8]: inactive
- Potency [9]: inactive
- Potency [10]: inactive
- Potency [11]: inactive

Compound: Cc1c(OCC(F)(F)F)ccnc1CS(=O)c1nc2ccccc2[nH]1 (configuration not stated)
- Potency [12]: inactive
- Potency [2]: inactive
- Potency [15]: inactive
- Potency [13]: inactive
- outcome [14]: inactive

Compound: NNc1nncc2ccccc12
- Potency [12]: 39.8 nM (active)
- Potency [2]: inactive
- outcome [14]: inactive
- Potency [18]: 7940 nM (active)
- Potency [19]: inactive
